Measured values taken from PubChem BioAssay AID1159580 (chemical genetic matrix, 2015).
The campaign covered roughly 5,500 compounds. About 2,000 (36%) were called active. Another 18% or so got no clear call; they are omitted. Cut-off read from the data, not from the text of the source: active = normalized growth mostly below about 0.91 (no sharp cut-off); inconclusive = no clear call, values can overlap the other calls; inactive = mostly above about 0.92. This is one part of the list.

Assay: chemical genetic growth profiling, strain panel (AID 1159580);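 note: tested at 20 µM; growth read once vehicle control cultures reached saturation at 30 °C; 1 = growth at the plate median or of vehicle wells; lower values mean less growth of the strain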
Conditions: growth OD

Measured: normalized growth

CC[C@]12CCCN3CCc4c(n(c5ccccc45)C(=O)C1)[C@@H]32
inactive: S. cerevisiae deletion strains, locus YAL013W, strain DEP1, hits give low values 0.967 | S. cerevisiae deletion strains, locus YAL021C, strain ccr4, hits give low values 0.968 | S. cerevisiae deletion strains, locus YAL026C, strain drs2, hits give low values 1.04 | S. cerevisiae deletion strains, locus YAL030W, strain snc1, hits give low values 1.01 | S. cerevisiae deletion strains, locus YBL061C, strain skt5, hits give low values 1.01 | S. cerevisiae deletion strains, locus YBR009C, strain hhf1, hits give low values 1.01 | S. cerevisiae deletion strains, locus YBR021W, strain FUR4, hits give low values 1.07 | S. cerevisiae deletion strains, locus YBR023C, strain chs3, hits give low values 1 | S. cerevisiae deletion strains, locus YBR171W, strain sec66, hits give low values 0.999 | S. cerevisiae deletion strains, locus YBR229C, strain ROT2, hits give low values 1.02 | S. cerevisiae deletion strains, locus YBR231C, strain swc5, hits give low values 1.01 | S. cerevisiae deletion strains, locus YBR279W, strain paf1, hits give low values 1 | S. cerevisiae deletion strains, locus YCL011C, strain gbp2, hits give low values 1.01 | S. cerevisiae deletion strains, locus YCL016C, strain dcc1, hits give low values 0.983 | S. cerevisiae deletion strains, locus YCL029C, strain bik1, hits give low values 0.989 | S. cerevisiae deletion strains, locus YCL069W, strain vba3, hits give low values 1 | S. cerevisiae deletion strains, locus YCR088W, strain abp1, hits give low values 1.01 | S. cerevisiae deletion strains, locus YDL005C, strain med2, hits give low values 1 | S. cerevisiae deletion strains, locus YDL035C, strain GPR1, hits give low values 0.941 | S. cerevisiae deletion strains, locus YDL040C, strain nat1, hits give low values 1 | S. cerevisiae deletion strains, locus YDL074C, strain BRE1, hits give low values 0.9 | S. cerevisiae deletion strains, locus YDL101C, strain DUN1, hits give low values 0.977 | S. cerevisiae deletion strains, locus YDL134C, strain PPH21, hits give low values 0.951 | S. cerevisiae deletion strains, locus YDL185W, strain tfp1, hits give low values 0.953 | S. cerevisiae deletion strains, locus YDL192W, strain arf1, hits give low values 0.977 | S. cerevisiae deletion strains, locus YDR001C, strain nth1, hits give low values 0.998 | S. cerevisiae deletion strains, locus YDR069C, strain doa4, hits give low values 1.04 | S. cerevisiae deletion strains, locus YDR101C, strain arx1, hits give low values 0.98 | S. cerevisiae deletion strains, locus YDR137W, strain rgp1, hits give low values 1.15 | S. cerevisiae deletion strains, locus YDR150W, strain NUM1, hits give low values 0.988 | S. cerevisiae deletion strains, locus YDR159W, strain sac3, hits give low values 0.995 | S. cerevisiae deletion strains, locus YDR195W, strain ref2 1.01 | S. cerevisiae deletion strains, locus YDR297W, strain sur2, hits give low values 1.01 | S. cerevisiae deletion strains, locus YDR318W, strain mcm21, hits give low values 0.978 | S. cerevisiae deletion strains, locus YDR334W, strain swr1, hits give low values 1 | S. cerevisiae deletion strains, locus YDR335W, strain msn5, hits give low values 0.998 | S. cerevisiae deletion strains, locus YDR388W, hits give low values 0.993 | S. cerevisiae deletion strains, locus YDR392W, strain spt3, hits give low values 0.804 | S. cerevisiae deletion strains, locus YDR502C, strain sam2, hits give low values 0.984 | S. cerevisiae deletion strains, locus YEL003W, strain gim4, hits give low values 1 | S. cerevisiae deletion strains, locus YEL037C, strain rad23, hits give low values 0.993 | S. cerevisiae deletion strains, locus YEL061C, strain CIN8 (second series), hits give low values 1 | S. cerevisiae deletion strains, locus YEL061C, strain CIN8, hits give low values 0.992 | S. cerevisiae deletion strains, locus YER015W, strain faa2, hits give low values 0.997 | S. cerevisiae deletion strains, locus YER016W, strain bim1, hits give low values 0.999 | S. cerevisiae deletion strains, locus YER110C, hits give low values 0.975 | S. cerevisiae deletion strains, locus YER111C, strain swi4, hits give low values 0.998 | S. cerevisiae deletion strains, locus YER155C, strain BEM2 (second series), hits give low values 0.976 | S. cerevisiae deletion strains, locus YER155C, strain BEM2, hits give low values 1.01 | S. cerevisiae deletion strains, locus YER167W, strain BCK2, hits give low values 1 | S. cerevisiae deletion strains, locus YFR010W, strain ubp6, hits give low values 1.01 | S. cerevisiae deletion strains, locus YGL078C, strain dbp3, hits give low values 0.983 | S. cerevisiae deletion strains, locus YGL086W, strain mad1, hits give low values 0.992 | S. cerevisiae deletion strains, locus YGL167C, strain pmr1, hits give low values 0.98 | S. cerevisiae deletion strains, locus YGL173C, strain kem1, hits give low values 1.02 | S. cerevisiae deletion strains, locus YGL227W, strain vid30, hits give low values 1.01 | S. cerevisiae deletion strains, locus YGL240W, strain doc1, hits give low values 0.999 | S. cerevisiae deletion strains, locus YGL253W, strain hxk2, hits give low values 1.03 | S. cerevisiae deletion strains, locus YGR135W, strain pre9, hits give low values 0.97 | S. cerevisiae deletion strains, locus YGR252W, strain gcn5, hits give low values 1.03 | S. cerevisiae deletion strains, locus YHR013C, strain ard1, hits give low values 0.98 | S. cerevisiae deletion strains, locus YHR027C, strain rpn1, hits give low values 1 | S. cerevisiae deletion strains, locus YHR079C, strain IRE1 (second series), hits give low values 0.982 | S. cerevisiae deletion strains, locus YHR094C, strain hxt1, hits give low values 0.99 | S. cerevisiae deletion strains, locus YHR129C, strain ARP1, hits give low values 0.993 | S. cerevisiae deletion strains, locus YHR142W, strain chs7, hits give low values 1.01 | S. cerevisiae deletion strains, locus YHR200W, strain rpn10, hits give low values 0.981 | S. cerevisiae deletion strains, locus YIL066C, strain RNR3, hits give low values 0.987 | S. cerevisiae deletion strains, locus YIL073C, strain SPO22, hits give low values 0.692 | S. cerevisiae deletion strains, locus YIL125W, strain kgd1, hits give low values 0.989 | S. cerevisiae deletion strains, locus YIR030C, strain dcg1, hits give low values 0.978 | S. cerevisiae deletion strains, locus YJL092W, strain hpr5, hits give low values 0.997 | S. cerevisiae deletion strains, locus YJL095W, strain BCK1 (second series), hits give low values 0.996 | S. cerevisiae deletion strains, locus YJL095W, strain BCK1, hits give low values 0.956 | S. cerevisiae deletion strains, locus YJL115W, strain asf1, hits give low values 0.994 | S. cerevisiae deletion strains, locus YJL129C, strain trk1, hits give low values 1.01 | S. cerevisiae deletion strains, locus YJL134W, strain LCB3, hits give low values 0.993 | S. cerevisiae deletion strains, locus YJL154C, strain vps35, hits give low values 0.993 | S. cerevisiae deletion strains, locus YJL164C, strain tpk1, hits give low values 0.984 | S. cerevisiae deletion strains, locus YJL166W, strain qcr8, hits give low values 1.01 | S. cerevisiae deletion strains, locus YJL168C, strain set2, hits give low values 0.992 | S. cerevisiae deletion strains, locus YJL187C, strain SWE1 (second series), hits give low values 0.966 | S. cerevisiae deletion strains, locus YJL187C, strain SWE1, hits give low values 1.01 | S. cerevisiae deletion strains, locus YJR043C, strain POL32, hits give low values 0.998 | S. cerevisiae deletion strains, locus YKL009W, strain mrt4, hits give low values 0.95 | S. cerevisiae deletion strains, locus YKL068W, hits give low values 0.981 | S. cerevisiae deletion strains, locus YKL085W, strain MDH1 (second series), hits give low values 0.976 | S. cerevisiae deletion strains, locus YKL085W, strain MDH1, hits give low values 0.976 | S. cerevisiae deletion strains, locus YKL160W, strain elf1, hits give low values 0.974 | S. cerevisiae deletion strains, locus YKL190W, strain CNB1, hits give low values 0.941 | S. cerevisiae deletion strains, locus YKR001C, strain vps1, hits give low values 0.955 | S. cerevisiae deletion strains, locus YKR026C, strain gcn3, hits give low values 0.996 | S. cerevisiae deletion strains, locus YKR091W, strain srl3, hits give low values 0.996 | S. cerevisiae deletion strains, locus YLL001W, strain dnm1, hits give low values 0.956 | S. cerevisiae deletion strains, locus YLL026W, hits give low values 0.994 | S. cerevisiae deletion strains, locus YLL041C, strain sdh2, hits give low values 1.01 | S. cerevisiae deletion strains, locus YLR027C, strain aat2, hits give low values 1.01 | S. cerevisiae deletion strains, locus YLR039C, strain RIC1, hits give low values 0.741 | S. cerevisiae deletion strains, locus YLR058C, strain SHM2, hits give low values 0.991 | S. cerevisiae deletion strains, locus YLR102C, strain apc9, hits give low values 0.985 | S. cerevisiae deletion strains, locus YLR221C, strain rsa3, hits give low values 1.04 | S. cerevisiae deletion strains, locus YLR258W, strain gsy2, hits give low values 1 | S. cerevisiae deletion strains, locus YLR262C, strain YPT6 (second series), hits give low values 0.991 | S. cerevisiae deletion strains, locus YLR262C, strain YPT6, hits give low values 0.776 | S. cerevisiae deletion strains, locus YLR268W, strain sec22, hits give low values 0.971 | S. cerevisiae deletion strains, locus YLR320W, strain mms22, hits give low values 1 | S. cerevisiae deletion strains, locus YLR330W, strain CHS5, hits give low values 0.956 | S. cerevisiae deletion strains, locus YLR342W, strain FKS1, hits give low values 0.999 | S. cerevisiae deletion strains, locus YLR357W, strain rsc2, hits give low values 0.994 | S. cerevisiae deletion strains, locus YLR370C, strain arc18, hits give low values 0.996 | S. cerevisiae deletion strains, locus YLR371W, strain rom2, hits give low values 0.983 | S. cerevisiae deletion strains, locus YLR384C, strain iki3, hits give low values 1.03 | S. cerevisiae deletion strains, locus YLR418C, strain cdc73, hits give low values 0.906 | S. cerevisiae deletion strains, locus YML016C, strain PPZ1, hits give low values 1 | S. cerevisiae deletion strains, locus YML032C, strain rad52, hits give low values 0.99 | S. cerevisiae deletion strains, locus YML120C, strain ndi1, hits give low values 0.986 | S. cerevisiae deletion strains, locus YML124C, strain tub3, hits give low values 0.979 | S. cerevisiae deletion strains, locus YMR058W, strain fet3, hits give low values 1.01 | S. cerevisiae deletion strains, locus YMR078C, strain ctf18, hits give low values 0.973 | S. cerevisiae deletion strains, locus YMR125W, strain sto1, hits give low values 0.994 | S. cerevisiae deletion strains, locus YMR129W, hits give low values 1 | S. cerevisiae deletion strains, locus YMR205C, strain PFK2, hits give low values 0.991 | S. cerevisiae deletion strains, locus YMR223W, strain ubp8, hits give low values 0.968 | S. cerevisiae deletion strains, locus YMR231W, strain pep5, hits give low values 0.997 | S. cerevisiae deletion strains, locus YMR307W, strain GAS1, hits give low values 0.685 | S. cerevisiae deletion strains, locus YNL067W, strain RPL9B, hits give low values 0.906 | S. cerevisiae deletion strains, locus YNL071W, strain lat1, hits give low values 0.996 | S. cerevisiae deletion strains, locus YNL209W, strain ssb2, hits give low values 0.983 | S. cerevisiae deletion strains, locus YNL233W, strain BNI4, hits give low values 0.943 | S. cerevisiae deletion strains, locus YNL248C, strain rpa49, hits give low values 1.02 | S. cerevisiae deletion strains, locus YNL250W, strain rad50, hits give low values 0.988 | S. cerevisiae deletion strains, locus YNL271C, strain bni1, hits give low values 0.978 | S. cerevisiae deletion strains, locus YNL298W, strain CLA4, hits give low values 0.998 | S. cerevisiae deletion strains, locus YNL307C, strain MCK1, hits give low values 0.984 | S. cerevisiae deletion strains, locus YNL322C, strain KRE1 (second series), hits give low values 0.979 | S. cerevisiae deletion strains, locus YNL322C, strain KRE1, hits give low values 0.983 | S. cerevisiae deletion strains, locus YNR049C, strain mso1, hits give low values 1.01 | S. cerevisiae deletion strains, locus YNR052C, strain pop2, hits give low values 0.986 | S. cerevisiae deletion strains, locus YOL012C, strain htz1 0.684 | S. cerevisiae deletion strains, locus YOL147C, strain pex11, hits give low values 0.989 | S. cerevisiae deletion strains, locus YOR001W, strain rrp6, hits give low values 1.02 | S. cerevisiae deletion strains, locus YOR061W, strain CKA2, hits give low values 0.966 | S. cerevisiae deletion strains, locus YOR069W, strain VPS5, hits give low values 0.987 | S. cerevisiae deletion strains, locus YOR070C, strain gyp1, hits give low values 1 | S. cerevisiae deletion strains, locus YOR080W, strain dia2, hits give low values 1 | S. cerevisiae deletion strains, locus YOR083W, strain WHI5, hits give low values 0.972 | S. cerevisiae deletion strains, locus YOR106W, strain vam3, hits give low values 0.981 | S. cerevisiae deletion strains, locus YOR136W, strain idh2, hits give low values 0.977 | S. cerevisiae deletion strains, locus YOR144C, strain elg1, hits give low values 0.99 | S. cerevisiae deletion strains, locus YOR184W, strain ser1, hits give low values 0.94 | S. cerevisiae deletion strains, locus YOR265W, strain rbl2, hits give low values 0.994 | S. cerevisiae deletion strains, locus YOR270C, strain vph1, hits give low values 1.06 | S. cerevisiae deletion strains, locus YOR290C, strain snf2, hits give low values 0.98 | S. cerevisiae deletion strains, locus YOR316C, strain cot1, hits give low values 0.987 | S. cerevisiae deletion strains, locus YPL051W, strain arl3, hits give low values 0.968 | S. cerevisiae deletion strains, locus YPL078C, strain atp4, hits give low values 0.969 | S. cerevisiae deletion strains, locus YPL106C, strain sse1, hits give low values 0.973 | S. cerevisiae deletion strains, locus YPL240C, strain hsp82, hits give low values 1 | S. cerevisiae deletion strains, locus YPL241C, strain CIN2, hits give low values 0.991 | S. cerevisiae deletion strains, locus YPR119W, strain clb2, hits give low values 0.976 | S. cerevisiae deletion strains, locus YPR141C, strain kar3, hits give low values 0.977 | S. cerevisiae deletion strains, locus YPR163C, strain tif3, hits give low values 0.988 | S. cerevisiae deletion strains, locus YPR167C, strain met16, hits give low values 0.974 | S. cerevisiae deletion strains, strain wtn01, hits give low values 0.973 | S. cerevisiae strains, strain wild type, hits give low values 0.967
active: S. cerevisiae deletion strains, locus YDR162C, strain NBP2, hits give low values 0.552 | S. cerevisiae deletion strains, locus YGL248W, strain PDE1, hits give low values 0.857 | S. cerevisiae deletion strains, locus YHR030C, strain SLT2, hits give low values 0.885 | S. cerevisiae deletion strains, locus YLR342W, strain FKS1 (second series), hits give low values 1.21 [resistant]
